# CYP2C9 activ: increases human cytochrome P450 2C9 activity. recombinant CYP2C9, luciferin-H conversion, luminescence; hits give high values; factor 1 = untreated enzyme, 0 = blocked. P11712. 1.4% of 96,000 active. activation factor at 5 µM. AID 1024;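 active = activation factor of 2 or more for CYP2C9 at a 5 µM dose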;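 note: 0 = sulfaphenazole-blocked wells and 1 = vehicle-only wells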
# CYP2C19 act: increases human CYP2C19 enzyme activity | recombinant CYP2C19, luciferin-H EGE luminescence; hits give high values; 0 = fully inhibited enzyme, 1 = untreated enzyme | activation factor at 5 µM | 96,000 tested, under 10 active;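 active = activation factor of at least 2 at 5 µM in the primary screen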;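 note: 0 = wells with 2.5 mM tranylcypromine and 1 = vehicle-only wells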
# Target sequence (P33261 whole entry, looked up): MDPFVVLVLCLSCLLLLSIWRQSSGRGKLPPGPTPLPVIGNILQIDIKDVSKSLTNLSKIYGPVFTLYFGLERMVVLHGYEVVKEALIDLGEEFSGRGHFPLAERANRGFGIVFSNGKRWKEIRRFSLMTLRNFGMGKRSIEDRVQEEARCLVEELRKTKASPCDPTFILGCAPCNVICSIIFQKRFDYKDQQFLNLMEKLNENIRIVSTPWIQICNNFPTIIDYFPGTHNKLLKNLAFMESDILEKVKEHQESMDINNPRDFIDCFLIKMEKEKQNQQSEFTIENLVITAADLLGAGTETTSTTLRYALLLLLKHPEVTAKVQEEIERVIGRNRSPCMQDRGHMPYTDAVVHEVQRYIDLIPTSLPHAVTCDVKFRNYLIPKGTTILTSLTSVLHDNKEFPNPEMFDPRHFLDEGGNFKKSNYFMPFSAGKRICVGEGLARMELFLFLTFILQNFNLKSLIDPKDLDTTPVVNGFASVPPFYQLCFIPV
# PostGolgi yeast: growth inhibition of a yeast mutant, post-Golgi transport screen; AID 739; inhibition, % at 10 µM; post-Golgi transport phenotypic cell assay; 0.9% of 98,000 active;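 note: yeast cells grown in 1536-well plates; yeast grown about 18 h at 30C before absorbance read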
# PostGolgi ctrl: growth of the yeast control strain, post-Golgi counter-screen | efflux-deficient yeast background strain, growth absorbance A615, 16 h | inhibition, % at 10 µM | 5% of 98,000 active | AID 738
# CYP2C19 inhib: human CYP2C19 inhibition; P33261; CYP2C19 Supersomes, luciferin-H EGE luminescence, 30 min; inhibition, % at 5 µM; 21% of 96,000 active;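 active = CYP2C19 inhibition above a set limit at 5 µM in the primary screen, cut at about 50% in these data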;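 note: plate controls were negative control wells for no effect and 2.5 mM tranylcypromine positive control for full effect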
# CYP2C9 inhib: blocks human cytochrome P450 2C9; CYP2C9 Supersomes, luciferin-H conversion, luminescence; inhibition, % at 5 µM; 20% of 96,000 active; AID 777;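 active = blocking of liver enzyme CYP2C9 beyond about 50% at 5 µM, limit read from the data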
# * hit, by the source's call; · = no result given. Hits are enriched below; roughly 32% of the tested compounds scored in any of these assays. Cut-off read from the data, not from the text of the source, unless noted: active = inhibition above about 30%; inactive = the rest.
SMILES,CYP2C9 activ,CYP2C19 act,PostGolgi yeast,PostGolgi ctrl,CYP2C19 inhib,CYP2C9 inhib
CCOc1ccc(-c2nnn(CC(=O)Nc3ccccc3OC)n2)cc1OCC,0.8,0.8,15.3,-2.5,23.2,21.7
O=[N+]([O-])c1ccc(NCCCNS(=O)(=O)c2ccc(Cl)cc2)c(Cl)c1,0.5,0.3,36.3*,72.1*,71.9*,49.1
Cc1ccccc1OCC(=O)NNC(=S)NC(=O)c1ccco1,0.7,1,37.6*,52.9*,1.3,32.9
COc1ccc(C2=Nn3c(nnc3-c3ccccn3)SC2)cc1OC,0.6,0.4,-2.4,24.8,62.2*,36.3
O=C(Nc1ccc2c(c1)OCCO2)C1CCN(c2cnccn2)CC1,0.8,0.8,5.2,8.5,20.6,16.2
CCCOc1ccccc1Nc1nnc(C)c(=O)[nH]1,1.1,1.1,2.0,12.1,-6.2,-9.1
O=C(NCCSc1c[nH]c2ccccc12)c1ccco1,0.4,0.8,3.0,6.4,18.6,61.7*
O=C(CNc1ccc(Oc2ccccc2)cc1)N1CCOCC1,1.2,1.1,-5.5,-9.0,-9.3,-17.7
Cc1ccc(SC/C(O)=C(\C#N)c2nc3ccccc3n2C)cc1,0.5,0.7,-1.9,37.1*,30.3,50.0*
CSc1nnc(-c2cnccn2)n1CCCN1CCCC1=O,1,1,1.1,1.6,0.1,3.7
CC[C@H](C)[C@H](NC(=O)c1ccc(Cl)cc1)C(=O)OCC(=O)c1ccc2c(c1)NC(=O)CO2,0.4,0.5,-3.6,9.9,45.9,55.7*
Cc1cc([N+](=O)[O-])nn1Cc1ccccc1F,1.1,0.6,-0.3,0.6,38.5,-7.0
O=C(NC(NC(=S)Nc1ccc(Cl)c(Cl)c1)C(Cl)(Cl)Cl)c1ccco1 (stereo not given),0,0.3,-2.4,7.7,72.2*,99.7*
C(=N\Nc1ncnc2sc3c(c12)CCC3)/c1ccncc1,0.2,0.2,-2.9,12.3,83.2*,82.1*
O=C(CCS(=O)(=O)c1ccc(Cl)cc1)N1CCN(S(=O)(=O)c2cccs2)CC1,·,·,3.9,11.1,·,·
Clc1cc(Cl)cc(Nc2ncn[nH]2)c1,1,0.5,-7.9,5.5,50.3*,3.8
Nc1nonc1-n1nncc1-c1ccccc1,1,0.8,-9.7,1.8,15.8,3.7
CC(C)CC(=O)Nc1cccc(-c2nc3ccccc3o2)c1,0.3,0.7,10.4,2.3,28.8,74.3*
O=C1CC(c2ccc3c(c2)OCO3)CN1 (stereo not given),1.1,1,17.1,-4.3,-1.6,-7.7
COc1ccc(/C=N/n2c(N)nc(-c3ccccc3)c2-c2ccccc2)cc1,1.2,0.9,1.7,18.6,6.7,-20.3
COc1cc(NC(=O)c2cc(C3CC3)on2)c(OC)cc1Cl,1,0.9,-0.7,9.2,8.6,1.2
Cc1ccc(NC(=O)CN(C)C(=O)CSc2nc3ccccc3c(=O)n2Cc2ccco2)cc1,0.2,0.7,5.4,9.5,30.6,79.3*
O=S(=O)(NC1CCCCC1NCc1ccco1)c1ccccc1 (stereo not given),1,0.8,4.4,-10.3,20.9,3.2
Nc1c(-c2ccccc2)n[nH]c1-c1ccccc1,0.6,0.3,-3.7,4.4,75.0*,40.5
COc1ccc(N2CC(=O)N(c3ccc(OC)c(OC)c3)CC2=O)cc1OC,1.1,1,4.2,1.1,-1.5,-6.6
SMILES,CYP2C9 activ,CYP2C19 act,PostGolgi yeast,PostGolgi ctrl,CYP2C19 inhib,CYP2C9 inhib
O=C(OC1CCOC1=O)c1ccc2ccccc2n1 (stereo not given),1.1,1,-4.8,5.9,-2.4,-6.5
Cc1ccc(SC(C)c2nc(-c3ccncc3)no2)cc1 (stereo not given),0,0,1.5,15.9,99.6*,96.5*
O=C(C1CCN(S(=O)(=O)c2cccc3cccnc23)CC1)N1CC=C(c2ccccc2)CC1,1.3,0.2,-3.5,10.9,75.4*,-31.1
O=c1c2cnn(-c3ccccc3)c2nc(-c2cccs2)n1-c1ccc(Br)cc1,·,·,-1.4,-2.2,·,·
CC1(C)CC(=O)C=C(NCC2CCCO2)C1 (stereo not given),1.1,1,-0.3,-5.2,-0.7,-9.5
COC(=O)C1=NN(c2ccccc2)C2(S1)S/C(=C\c1ccccc1)C(=O)N2c1ccccc1 (stereo not given),0.5,0.1,2.3,9.9,87.5*,53.8*
CC1(C)SC(=S)N(Cc2ccc3c(c2)OCO3)C1N(O)C(=O)NC1CCCCC1 (stereo not given),0.3,0.6,-1.9,4.5,42.0,71.8*
CC(C)Cn1c(=O)c2c(nc3n2CCCN3CCc2ccccc2)n(C)c1=O,0.1,0.1,-6.3,9.1,85.4*,93.0*
Cc1c(C#N)c(N=CN(C)C)c(C(=O)c2ccc(Br)cc2)n1-c1ccccc1,0.8,0.8,4.7,28.3,19.8,22.0
CCC(C(=O)c1ccccc1)N(C(=O)c1ccccc1Cl)N1C(=O)C2C3C=CC(C3)C2C1=O (stereo not given),1,0.5,-5.0,3.8,48.5,4.6
CC(=O)NC(Cc1c[nH]c2ccccc12)C(=O)N1CCc2ccccc2C1 (stereo not given),0.5,0.2,-0.9,-0.6,75.4*,46.9
COc1ccc(NC(=O)Cc2cccs2)c(OC)c1,0.9,0.2,7.3,9.8,79.2*,10.4
CCN(Cc1ccccc1)S(=O)(=O)c1ccc(C(=O)Nc2nnc(C3CC3)o2)cc1,0.1,1,13.7,2.7,2.2,88.4*
N#CCCN(Cc1ccccc1)C(=S)NC(=O)c1ccccc1,0.1,0.7,0.2,9.6,34.4,92.7*
CC(C)CC(=O)Nc1ccc(OCC(=O)O)cc1,1.1,1.1,4.8,14.3,-8.8,-7.7
CCOC(=O)C1=C(C)NC(=O)C1(NC(=O)c1cccnc1)C(F)(F)F (stereo not given),1.2,1,5.6,0.6,-1.9,-15.8
CCCCn1nnnc1NCc1ccc(OC)c(OC)c1,1,0.8,0.6,3.3,22.9,4.5
CC12CC3(C)CC(C)(C1)CC(NC(=O)N1CCCC1)(C2)C3,1,0.6,11.5,32.0*,38.5,3.6
O=C(NC(Cc1ccccc1)C(=O)O)c1ccc(S(=O)(=O)N2CCCCC2)cc1 (stereo not given),0.2,1,7.9,5.4,4.2,78.5*
COc1ccc(/C=C/C(=O)c2ccccc2)cc1COc1ccc(F)cc1,0.4,0.8,9.6,3.5,16.2,64.8*
Cc1cc2nnc(SCCCCN3C(=O)c4ccccc4C3=O)n2c2ccccc12,2.9*,0.5,-0.7,22.3,45.1,-193.9
COc1ccccc1N1CCN(Cc2nc3ccsc3c(=O)[nH]2)CC1,0.9,0.9,-4.4,11.3,9.7,11.0
CCOc1ccccc1NC(=O)c1cccc(NC(=O)c2ccco2)c1,1.9,0.2,-7.0,12.8,75.9*,-90.8
